Four molecules from PubChem BioAssay (EPA / NIEHS) can be followed below.

A short description of assay [1]: ATG_GAL4_TRANS: Attagene TRANS-FACTORIAL HepG2 Assay for GAL4 (Internal Marker) (AID 2282976; active = hit-call score of the fitted dose curve at least 0.9, where 1 is the maximum). Particulars: HepG2 Attagene TRANS GAL4 internal marker reporter. A digest of the protocol:
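HepG2 cells transiently transfected with multiplexed GAL4-UAS reporter constructs were dosed for 24 h. Reporter mRNA was measured by RT-PCR, 6-FAM primer extension, HpaI digestion and capillary electrophoresis, and gain of signal was fitted relative to DMSO.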

For assay [2], the target named is Estrogen-related receptor gamma (Homo sapiens) (UniProt P62508). In words: ATG_ERRg_TRANS: Attagene TRANS-FACTORIAL HepG2 Assay for human Estrogen-Related Receptor gamma (ERRg) (AID 2282977; active = hit-call score of the fitted dose curve at least 0.9, where 1 is the maximum;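 note: hits increase reporter signal over DMSO so potencies reflect activators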). The note with it: HepG2 Attagene TRANS reporter, ERRg transactivation. In outline:
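Transient HepG2 transfectants, 24 h compound exposure, GAL4-UAS reporter mRNA by RT-PCR/6-FAM labelling/capillary electrophoresis; positive direction vs DMSO.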

Assay [3] has as its target Bile acid receptor (Homo sapiens) (UniProt Q96RI1). Nature of the assay: ATG_FXR_TRANS: Attagene TRANS-FACTORIAL HepG2 Assay for Farnesoid X Receptor (FXR) (AID 2282979; active = hit-call score of the fitted dose curve at least 0.9, where 1 is the maximum;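 note: hits raise reporter mRNA above DMSO so AC50 marks FXR activation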). Particulars: HepG2 Attagene TRANS FXR-GAL4 reporter transcription. A digest of the protocol:
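HepG2 cells transiently transfected with reporter constructs in which a chimeric FXR-GAL4 protein drives a GAL4-UAS reporter; 24 h compound exposure. Reporter mRNA measured by RT-PCR, FAM labelling, HpaI digestion and capillary electrophoresis; gain-of-signal versus DMSO.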

The target of assay [4] is Oxysterols receptor LXR-alpha (Homo sapiens) (UniProt Q13133). In words: ATG_LXRa_TRANS: Attagene TRANS-FACTORIAL HepG2 Assay for human Liver X Receptor alpha (LXRa) (AID 2282980; active = hit-call score of the fitted dose curve at least 0.9, where 1 is the maximum). Particulars: HepG2 Attagene TRANS reporter, LXRa transactivation. In outline: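 HepG2 cells were transiently transfected with multiplexed reporter units driven by chimeric LXRa–GAL4 fusion proteins, then dosed for 24 h. Reporter mRNA was quantified by RT-PCR, fluorescent labelling and capillary electrophoresis; gain of signal fitted against DMSO baseline.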

The target in assay [5] is Oxysterols receptor LXR-beta (Homo sapiens) (UniProt P55055). Nature of the assay: ATG_LXRb_TRANS: Attagene TRANS-FACTORIAL HepG2 Assay for human Liver X Receptor beta (LXRb) (AID 2282981; active = hit-call score of the fitted dose curve at least 0.9, where 1 is the maximum). The note with it: HepG2 Attagene TRANS GAL4-LXRb reporter, mRNA. In outline: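 HepG2 cells transiently transfected with multiple reporter transcription units carrying chimeric NR-Gal4 proteins acting on GAL4-UAS reporters; compound exposure 24 h. Reporter mRNA quantified by RT-PCR, 6-FAM labelling, HpaI digestion and capillary electrophoresis; gain of signal versus DMSO.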

The target of assay [6] is Hepatocyte nuclear factor 4-alpha (Homo sapiens) (UniProt P41235). Nature of the assay: ATG_HNF4a_TRANS: Attagene TRANS-FACTORIAL HepG2 Assay for human Hepatocyte Nuclear Factor 4 alpha (HNF4a) (AID 2282982; active = hit-call score of the fitted dose curve at least 0.9, where 1 is the maximum). The note with it: HepG2 HNF4a transactivation reporter, mRNA readout. A digest of the protocol: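 HepG2 cells transiently transfected with multiplexed GAL4-UAS reporter units responsive to chimeric NR-GAL4 proteins; compound exposure 24 h. Reporter mRNA quantified by RT-PCR, 6-FAM labelling, HpaI digestion and capillary electrophoresis; gain of signal versus DMSO baseline.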

The nature of assay [7]: ATG_M_06_TRANS: Attagene TRANS-FACTORIAL HepG2 Assay for M06 Transcription Factor (Internal Marker) (AID 2282983; active = hit-call score of the fitted dose curve at least 0.9, where 1 is the maximum). Particulars: HepG2 Attagene TRANS M06 internal marker reporter. In outline:
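HepG2 cells transiently transfected with multiplexed GAL4-UAS reporter transcription units; after 24 h compound exposure, reporter mRNA measured by RT-PCR, FAM-labelled primer extension, HpaI digestion and capillary electrophoresis. Gain-of-signal fitted versus DMSO baseline; background control readout.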

In assay [8] the target is Transcriptional activator Myb (Homo sapiens) (UniProt P10242). Nature of the assay: ATG_Myb_CIS: Attagene CIS-FACTORIAL HepG2 Assay for human Myeloblastosis (Myb) Proto-Oncogene Transcription Factor (AID 2282986). Particulars: HepG2 Attagene CIS-FACTORIAL Myb reporter transcription; actives raise or lower the signal. In outline:
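Transiently transfected HepG2 cells carrying a multiplexed cis-promoter reporter set report endogenous Myb activity after 24 h compound exposure. Reporter mRNA is read by RT-PCR with capillary electrophoresis of fluorescent products, fitted bidirectionally against DMSO.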

Assay [9] deals with Nuclear respiratory factor 1 (Homo sapiens) (UniProt Q16656). In words: ATG_NRF1_CIS: Attagene CIS-FACTORIAL HepG2 Assay for human Nuclear Respiratory Factor 1 (NRF1) Orphan Gene (AID 2282987). The note with it: HepG2 NRF1 cis-element reporter, Attagene multiplex; actives raise or lower the signal. In outline:
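HepG2 cells transiently transfected with multiple cis-regulated reporter units, exposed 24 h. Reporter mRNAs measured by RT-PCR, fluorescent labelling, HpaI digestion and capillary electrophoresis; bidirectional fitting against DMSO.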

Assay [10] in a line: ATG_NFI_CIS: Attagene CIS-FACTORIAL HepG2 Assay for human Nuclear Factor I (NFI) (AID 2282989). The note with it: HepG2 cis-regulatory reporter, NFI response element transcription; actives raise or lower the signal. A digest of the protocol:
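Reporter transcripts were measured by RT-PCR with fluorescent primer extension and capillary electrophoresis 24 h post-treatment. HepG2 cells carried transiently transfected cis-regulated reporter constructs reporting endogenous factor activity; gain or loss fitted against DMSO baseline.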

In assay [11] the target is Myc proto-oncogene protein (Homo sapiens) (UniProt P01106). In words: ATG_Myc_CIS: Attagene CIS-FACTORIAL HepG2 Assay for human Myelocytomatosis (Myc) Proto-Oncogene Transcription Factor (AID 2282990). The note with it: HepG2, Attagene cis-reporter transcription factor activity; actives raise or lower the signal. In outline: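 DMSO-normalised, bidirectionally fitted reporter mRNA signal. HepG2 cells transfected with cis reporter constructs, treated 24 h; transcripts detected by RT-PCR, 6-FAM primer extension and CE.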

Assay [12] is described as follows: ATG_NF_kB_CIS: Attagene CIS-FACTORIAL HepG2 Assay for human Nuclear Factor Kappa B (NF-kB) (AID 2282991). Particulars: HepG2 Attagene cis-factorial NF-kB reporter mRNA; actives raise or lower the signal. A digest of the protocol: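 HepG2 cells transfected with cis-promoter-driven reporter units, so endogenous transcription factor activity is measured. Reporter mRNA quantified 24 h after dosing by RT-PCR and capillary electrophoresis, with bidirectional fitting against DMSO.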

A short description of assay [13]: ATG_NRF2_ARE_CIS: Attagene CIS-FACTORIAL HepG2 Assay for human Nuclear Factor Erythroid 2 Related Factor 2 (NFR2) response to Antioxidant Response Elements (ARE) (AID 2282992).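 For AC50: reporter mRNA level measured by RT-PCR and capillary electrophoresis fluorescence.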 Particulars: HepG2 Attagene ARE/NRF2 reporter, transcription factor activity; actives raise or lower the signal. A digest of the protocol:
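Transient MRTU transfection of HepG2; 24 h compound exposure; TriZol RNA, RT with oligo(dT), PCR, 6-FAM primer extension, HpaI cut, CE. Bidirectional fit vs DMSO.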

The nature of assay [14]: ATG_Oct_MLP_CIS: Attagene CIS-FACTORIAL HepG2 Assay for human Octamer-Binding Transcription Factor (Oct) (AID 2282993). The note with it: HepG2 Attagene cis-factorial Oct reporter, mRNA; actives raise or lower the signal. A digest of the protocol:
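Readout is reporter transcript level from RT-PCR with fluorescent primer extension and capillary electrophoresis, fitted in both directions against DMSO. Transfected HepG2 reporter units report endogenous factor activity after 24 h dosing.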

Assay [15] has as its target Cellular tumor antigen p53 (Homo sapiens) (UniProt P04637). Nature of the assay: ATG_p53_CIS: Attagene CIS-FACTORIAL HepG2 Assay for human p53 Transcription Factor (AID 2282994). Particulars: HepG2 p53 cis-element reporter, Attagene mRNA; actives raise or lower the signal. A digest of the protocol: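 HepG2, transient MRTU transfection (cis promoter elements, endogenous TFs); 24 h dosing; RNA isolation, RT-PCR, 6-FAM primer extension, HpaI digest, CE fluorescence; bidirectional fit vs DMSO.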

Assay [16] in a line: BSK_3C_TissueFactor: BioMAP Diversity Plus: 3C Assay for Tissue Factor Biomarker Activity (AID 2282997). Particulars: BioMAP 3C HUVEC, tissue factor biomarker readout; actives raise or lower the signal. In outline: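 Primary human umbilical vein endothelial cells in the 3C system were exposed to test chemical for 24 h, then Tissue Factor measured by ELISA. Activity was fitted bidirectionally against DMSO as negative control and baseline.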

A short description of assay [17]: BSK_3C_uPAR: BioMAP Diversity Plus: 3C Assay for Urokinase-type plasminogen activator receptor (uPAR) Biomarker Activity (AID 2282998). Particulars: BioMAP 3C HUVEC, uPAR biomarker ELISA; actives raise or lower the signal. A digest of the protocol:
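Cell-surface uPAR on HUVEC (3C system) read by ELISA at 24 h post-treatment, with DMSO as baseline and fitting in both directions. Parallel cultures stained with SRB to flag overt cytotoxicity.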

Assay [18] can be described thus: ATG_M_32_TRANS: Attagene TRANS-FACTORIAL HepG2 Assay for M32 Transcription Factor (Internal Marker) (AID 2282984; active = hit-call score of the fitted dose curve at least 0.9, where 1 is the maximum). The note with it: HepG2 Attagene TRANS M32 internal marker reporter. A digest of the protocol: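 HepG2 cells transiently transfected with multiple GAL4-UAS reporter transcription units, dosed for 24 hours; reporter mRNA quantified by RT-PCR, 6-FAM primer extension, HpaI digestion and capillary electrophoresis. Gain-of-signal fitted versus DMSO baseline; internal background-control marker.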

In assay [19] the target is Nuclear receptor subfamily 4 group A member 2 (Homo sapiens) (UniProt P43354). Nature of the assay: ATG_NURR1_TRANS: Attagene TRANS-FACTORIAL HepG2 Assay for human Nuclear Receptor Related Protein 1 (NURR1) (AID 2282985; active = hit-call score of the fitted dose curve at least 0.9, where 1 is the maximum). The note with it: HepG2 Attagene TRANS reporter, mRNA readout. A digest of the protocol: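 HepG2 cells transiently transfected with GAL4-UAS reporter units and chimeric NR-Gal4 constructs; chemical exposure 24 h. Reporter mRNA quantified by RT-PCR, fluorescent labelling and capillary electrophoresis; gain of signal fitted relative to DMSO baseline.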

The target of assay [20] is Glucocorticoid receptor (Homo sapiens) (UniProt P04150). In words: ATG_GR_TRANS: Attagene TRANS-FACTORIAL HepG2 Assay for human Glucocorticoid Receptor (GR) (AID 2282978; active = hit-call score of the fitted dose curve at least 0.9, where 1 is the maximum;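 note: activators score as hits since higher reporter transcript over DMSO is fitted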). The note with it: HepG2 Attagene TRANS GR reporter, mRNA transcription. In outline:
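HepG2 cells transiently transfected with GAL4-UAS reporter units and exogenous GR-Gal4 chimera, dosed 24 h. Reporter mRNA by RT-PCR, FAM labeling, HpaI digest and capillary electrophoresis; gain-of-signal fit versus DMSO.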

Results filed as inconclusive are left out. Active and inactive are the calls of the source. Rule for the calls, unless noted: active = hit-call score of the fitted dose curve at least 0.9, where 1 is the maximum; inactive = score below 0.9.

Sequence of Hepatocyte nuclear factor 4-alpha (Homo sapiens) (P41235 whole entry, looked up, the tested form may be a part): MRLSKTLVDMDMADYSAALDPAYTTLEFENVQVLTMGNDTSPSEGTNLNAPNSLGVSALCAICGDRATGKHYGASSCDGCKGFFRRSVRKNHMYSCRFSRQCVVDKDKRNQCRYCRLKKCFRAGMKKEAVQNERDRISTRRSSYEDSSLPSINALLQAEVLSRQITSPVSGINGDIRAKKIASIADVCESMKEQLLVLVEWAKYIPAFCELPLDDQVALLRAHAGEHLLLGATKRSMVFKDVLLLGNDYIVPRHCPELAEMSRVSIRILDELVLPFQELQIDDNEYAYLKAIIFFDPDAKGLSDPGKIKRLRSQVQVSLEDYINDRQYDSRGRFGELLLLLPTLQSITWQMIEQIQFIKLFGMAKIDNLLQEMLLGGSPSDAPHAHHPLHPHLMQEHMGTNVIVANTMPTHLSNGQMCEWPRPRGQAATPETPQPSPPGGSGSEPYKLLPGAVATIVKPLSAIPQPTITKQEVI
Sequence of Estrogen-related receptor gamma (Homo sapiens) (P62508 whole entry, looked up, the tested form may be a part): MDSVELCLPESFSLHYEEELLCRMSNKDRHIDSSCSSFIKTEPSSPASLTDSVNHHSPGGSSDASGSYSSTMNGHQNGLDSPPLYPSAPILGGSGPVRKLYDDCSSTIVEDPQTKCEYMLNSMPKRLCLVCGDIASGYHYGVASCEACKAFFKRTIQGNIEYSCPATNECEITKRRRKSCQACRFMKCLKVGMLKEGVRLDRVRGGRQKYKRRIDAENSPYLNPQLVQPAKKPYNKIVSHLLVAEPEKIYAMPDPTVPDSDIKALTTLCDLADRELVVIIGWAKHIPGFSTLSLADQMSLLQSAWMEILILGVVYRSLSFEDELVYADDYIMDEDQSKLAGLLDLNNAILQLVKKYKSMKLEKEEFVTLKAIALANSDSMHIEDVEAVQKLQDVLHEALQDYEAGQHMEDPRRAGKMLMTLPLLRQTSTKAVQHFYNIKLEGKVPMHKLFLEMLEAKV
Sequence of Oxysterols receptor LXR-beta (Homo sapiens) (P55055 whole entry, looked up, the tested form may be a part): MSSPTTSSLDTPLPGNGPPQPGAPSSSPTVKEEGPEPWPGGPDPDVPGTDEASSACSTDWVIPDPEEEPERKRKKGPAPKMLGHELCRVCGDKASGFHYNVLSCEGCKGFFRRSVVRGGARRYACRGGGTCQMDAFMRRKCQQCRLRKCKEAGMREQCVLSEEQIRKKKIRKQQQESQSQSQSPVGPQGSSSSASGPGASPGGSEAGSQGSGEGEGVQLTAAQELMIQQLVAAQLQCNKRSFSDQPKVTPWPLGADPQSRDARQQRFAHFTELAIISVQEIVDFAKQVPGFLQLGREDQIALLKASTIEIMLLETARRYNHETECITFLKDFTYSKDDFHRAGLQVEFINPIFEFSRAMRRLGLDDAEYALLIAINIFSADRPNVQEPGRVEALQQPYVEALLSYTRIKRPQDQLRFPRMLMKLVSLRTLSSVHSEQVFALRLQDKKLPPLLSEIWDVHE
Sequence of Myc proto-oncogene protein (Homo sapiens) (P01106 whole entry, looked up): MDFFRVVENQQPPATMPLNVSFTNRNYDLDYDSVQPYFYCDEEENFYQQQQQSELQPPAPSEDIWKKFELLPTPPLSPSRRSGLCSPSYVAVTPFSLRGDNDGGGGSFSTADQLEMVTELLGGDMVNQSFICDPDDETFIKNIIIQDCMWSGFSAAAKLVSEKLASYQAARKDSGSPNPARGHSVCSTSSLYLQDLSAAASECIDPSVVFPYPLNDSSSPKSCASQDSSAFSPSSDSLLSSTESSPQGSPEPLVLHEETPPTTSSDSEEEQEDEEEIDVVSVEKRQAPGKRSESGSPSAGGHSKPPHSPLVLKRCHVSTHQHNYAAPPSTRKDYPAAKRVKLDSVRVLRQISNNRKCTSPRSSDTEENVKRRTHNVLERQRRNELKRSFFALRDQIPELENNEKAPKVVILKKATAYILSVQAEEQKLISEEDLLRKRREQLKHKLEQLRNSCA
Sequence of Transcriptional activator Myb (Homo sapiens) (P10242 whole entry, looked up): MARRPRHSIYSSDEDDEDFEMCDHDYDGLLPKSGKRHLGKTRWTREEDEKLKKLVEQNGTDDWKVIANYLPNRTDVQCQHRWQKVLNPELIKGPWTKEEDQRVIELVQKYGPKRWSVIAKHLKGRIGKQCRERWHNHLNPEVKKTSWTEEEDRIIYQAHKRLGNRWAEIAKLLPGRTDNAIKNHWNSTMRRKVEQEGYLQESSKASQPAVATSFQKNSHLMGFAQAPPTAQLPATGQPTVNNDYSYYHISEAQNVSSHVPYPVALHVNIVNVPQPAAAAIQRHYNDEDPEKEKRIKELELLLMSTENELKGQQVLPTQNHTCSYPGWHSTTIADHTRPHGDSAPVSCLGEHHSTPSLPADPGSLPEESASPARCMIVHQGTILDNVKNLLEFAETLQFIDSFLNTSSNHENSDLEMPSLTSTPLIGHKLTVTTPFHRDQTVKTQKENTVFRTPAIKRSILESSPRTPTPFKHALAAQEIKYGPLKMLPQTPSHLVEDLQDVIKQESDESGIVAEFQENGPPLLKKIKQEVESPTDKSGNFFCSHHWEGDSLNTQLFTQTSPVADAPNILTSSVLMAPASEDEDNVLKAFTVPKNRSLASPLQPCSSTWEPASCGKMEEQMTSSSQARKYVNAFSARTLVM
Sequence of Cellular tumor antigen p53 (Homo sapiens) (P04637 whole entry, looked up): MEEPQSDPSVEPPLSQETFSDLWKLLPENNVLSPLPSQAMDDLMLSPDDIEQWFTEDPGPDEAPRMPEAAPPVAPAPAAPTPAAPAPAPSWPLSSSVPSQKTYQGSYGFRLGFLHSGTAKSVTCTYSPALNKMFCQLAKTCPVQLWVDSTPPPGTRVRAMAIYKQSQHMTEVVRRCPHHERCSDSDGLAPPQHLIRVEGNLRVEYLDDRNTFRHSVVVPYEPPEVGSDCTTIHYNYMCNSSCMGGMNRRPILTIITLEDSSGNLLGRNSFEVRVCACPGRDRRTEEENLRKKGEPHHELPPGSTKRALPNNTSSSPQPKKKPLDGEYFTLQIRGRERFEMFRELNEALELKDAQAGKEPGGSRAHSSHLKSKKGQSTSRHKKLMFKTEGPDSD
Sequence of Bile acid receptor (Homo sapiens) (Q96RI1 whole entry, looked up, the tested form may be a part): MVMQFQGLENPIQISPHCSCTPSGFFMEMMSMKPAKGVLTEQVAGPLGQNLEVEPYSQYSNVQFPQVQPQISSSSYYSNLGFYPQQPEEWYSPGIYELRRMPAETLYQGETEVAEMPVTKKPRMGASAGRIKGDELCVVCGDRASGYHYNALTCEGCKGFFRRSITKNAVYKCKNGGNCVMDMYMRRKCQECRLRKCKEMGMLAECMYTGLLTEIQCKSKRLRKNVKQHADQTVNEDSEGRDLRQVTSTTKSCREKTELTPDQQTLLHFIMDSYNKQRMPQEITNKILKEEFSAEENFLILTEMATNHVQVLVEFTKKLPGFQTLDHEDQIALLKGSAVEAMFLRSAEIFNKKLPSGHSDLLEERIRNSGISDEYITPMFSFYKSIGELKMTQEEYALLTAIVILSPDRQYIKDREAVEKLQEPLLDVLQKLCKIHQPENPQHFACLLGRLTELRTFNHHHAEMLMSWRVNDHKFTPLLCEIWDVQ
Sequence of Oxysterols receptor LXR-alpha (Homo sapiens) (Q13133 whole entry, looked up, the tested form may be a part): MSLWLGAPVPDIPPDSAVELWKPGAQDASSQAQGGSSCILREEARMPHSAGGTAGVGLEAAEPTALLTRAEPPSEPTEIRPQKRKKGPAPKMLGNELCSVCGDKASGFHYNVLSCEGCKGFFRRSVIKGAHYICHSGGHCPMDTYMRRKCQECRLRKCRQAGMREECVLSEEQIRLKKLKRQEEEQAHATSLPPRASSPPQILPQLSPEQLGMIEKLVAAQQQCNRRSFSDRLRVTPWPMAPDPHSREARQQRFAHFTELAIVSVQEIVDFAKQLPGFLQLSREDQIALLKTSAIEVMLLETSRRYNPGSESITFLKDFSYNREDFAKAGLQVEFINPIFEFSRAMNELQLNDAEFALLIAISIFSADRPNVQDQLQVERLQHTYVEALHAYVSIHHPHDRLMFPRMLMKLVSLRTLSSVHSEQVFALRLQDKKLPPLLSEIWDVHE
Sequence of Nuclear respiratory factor 1 (Homo sapiens) (Q16656 whole entry, looked up): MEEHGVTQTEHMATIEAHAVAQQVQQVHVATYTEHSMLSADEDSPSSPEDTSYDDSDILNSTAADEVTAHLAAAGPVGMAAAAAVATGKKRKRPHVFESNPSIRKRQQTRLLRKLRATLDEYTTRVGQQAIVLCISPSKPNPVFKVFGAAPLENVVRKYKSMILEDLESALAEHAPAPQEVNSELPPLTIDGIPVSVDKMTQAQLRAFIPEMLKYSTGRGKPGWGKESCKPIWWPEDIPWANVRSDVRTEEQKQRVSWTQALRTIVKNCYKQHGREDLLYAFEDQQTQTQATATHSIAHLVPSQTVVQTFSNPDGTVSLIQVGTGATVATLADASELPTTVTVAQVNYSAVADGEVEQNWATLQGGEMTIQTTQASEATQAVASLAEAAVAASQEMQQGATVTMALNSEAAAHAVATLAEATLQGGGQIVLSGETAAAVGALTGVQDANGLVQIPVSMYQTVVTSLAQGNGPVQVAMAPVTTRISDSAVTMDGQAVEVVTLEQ
Sequence of Nuclear receptor subfamily 4 group A member 2 (Homo sapiens) (P43354 whole entry, looked up, the tested form may be a part): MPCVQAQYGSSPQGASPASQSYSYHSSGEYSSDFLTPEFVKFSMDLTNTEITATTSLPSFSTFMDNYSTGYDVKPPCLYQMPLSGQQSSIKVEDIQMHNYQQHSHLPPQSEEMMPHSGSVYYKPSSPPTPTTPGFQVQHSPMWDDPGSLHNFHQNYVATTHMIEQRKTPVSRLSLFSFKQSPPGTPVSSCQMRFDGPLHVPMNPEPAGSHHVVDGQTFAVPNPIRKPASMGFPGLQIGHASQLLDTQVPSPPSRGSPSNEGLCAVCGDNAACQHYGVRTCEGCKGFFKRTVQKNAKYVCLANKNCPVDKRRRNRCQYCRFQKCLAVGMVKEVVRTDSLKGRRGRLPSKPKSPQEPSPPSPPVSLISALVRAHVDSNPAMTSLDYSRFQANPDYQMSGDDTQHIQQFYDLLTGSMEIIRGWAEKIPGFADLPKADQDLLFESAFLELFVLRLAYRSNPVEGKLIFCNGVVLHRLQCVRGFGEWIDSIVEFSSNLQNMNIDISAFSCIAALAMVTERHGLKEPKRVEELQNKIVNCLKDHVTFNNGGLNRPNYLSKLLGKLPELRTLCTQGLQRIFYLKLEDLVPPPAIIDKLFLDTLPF

With `COc1ccc(C(=CC(=O)N2CCOCC2)c2ccc(Cl)cc2)cc1OC`, the result in assay [1], in assay [2], in [3], in [4], in [5] and in assay [6] was inactive. Moreover, the molecule was classed as inactive in assay [7], in assay [8], in assay [9], in [10], in assay [11] and in assay [12]. Besides, the outcome in assay [15] and in [16] was inactive. For the same molecule, the concentration at half-maximal activity (AC50) in [13] was 8.76 µM (active); in assay [14], 13.8 µM (active); in [17], 12.7 µM (active).
`CNC(=O)ON=C(SC)C(=O)N(C)C`: the molecule was called inactive in [2], in assay [5], in assay [6], in assay [8], in [9] and in assay [10]. The call in assay [11], in assay [12], in [15], in [16] and in [17] was inactive. In addition, the AC50 is 24.9 µM (active) in [13] and 18.9 µM (active) in assay [14].
In the case of `CCOP(=S)(OCC)OC(Cl)C(Cl)(Cl)Cl` (stereo unspecified), the outcome in assay [2], in assay [4], in [5], in assay [6], in [7] and in [18] was inactive. The outcome in [19], in assay [8], in assay [10], in assay [11], in assay [16] and in assay [17] was inactive. The figures for the concentration at half-maximal activity (AC50) in assay [12], in assay [13] and in assay [14] were 26.4 µM (active), 50 µM (active) and 29.2 µM (active), respectively.
For `COP(=O)(OC)OC(Br)C(Cl)(Cl)Br` (stereo unspecified), the molecule was classed as inactive in assay [20], in assay [3], in assay [5], in [6], in [8] and in assay [10]. The molecule was classed as inactive in assay [11], in assay [13] and in [14]. For the same molecule, the AC50 was 16.3 µM (active) in assay [16] and 31.7 µM (active) in assay [17].
